According to ChEMBL document CHEMBL3988442, “University of Dundee, Small-Polar-MMV Screening Library” (2021):
About 900 (1.7%) of roughly 53,000 compounds showed an effect of 50% or more. Shown is part of a subset that was picked to be rich in strong results.

Each compound was assayed on Mycobacterium tuberculosis (assay: Cornell - Phenotypic assay to identify agents that inhibit growth of Mycobacterium tuberculosis). Conditions: 10 mM as filed; unlikely as a test dose.
Format: functional
Design: scale not given: direction of the effect not stated beside the values
In the case of `CCC(Nc1nc(C(C)C)nc2c1cnn2C)c1ccncc1` (configuration not stated), the “Percent Effect” value is reported as 25.2%.
With `COCCNc1nc(-n2nc(C)cc2C)nc2sc3c(c12)CCCC3` the “Percent Effect” value was -12.48%.
`O=C(O)C(F)(F)F.O=C(c1ncccn1)N1C[C@H]2CCC[C@@]2(COc2ccccn2)C1` was tested, and the “Percent Effect” value was -0.9925%.
For `CCOCCN(C)C(c1cccnc1)c1ccc(F)cc1F` (configuration not stated), the “Percent Effect” value was 14%.
In the case of `COCCN1C(=O)CC(N2CCN(c3ccc(F)cc3)CC2)C1=O` (configuration not stated), the “Percent Effect” value is reported as 4.981%.
`CC(C)c1cc2c(s1)NC(c1ccccn1)NC2=O` (configuration not stated) was tested, and the “Percent Effect” value was -1.811%.
With `CSc1[nH]c(=O)c(C(=O)N2CCCC2C2CCCC2)cc1C#N` (configuration not stated) the “Percent Effect” value was 65.7%.
`Cc1nc(-c2ccncc2)nc(N(C)CCc2ccncc2)c1C` was tested, and the “Percent Effect” value was -4.993%.
`CCCc1nc(N2CCN(CC)CC2)c2c(n1)c(C)nn2CC` was tested, and the “Percent Effect” value was 19.74%.
In the case of `Cc1nsc(NCCNS(=O)(=O)c2ccccc2)n1`, the “Percent Effect” value is reported as 22.52%.
For `CCC(C)(C)n1nnnc1C(c1cccs1)N1CCCCC1` (configuration not stated), the “Percent Effect” value was 33.43%.
`CCCC(=O)N(CCN1CCOCC1)c1nc2c(OC)ccc(C)c2s1.Cl` was tested, and the “Percent Effect” value was -1.479%.
`CC(C)(C)n1nnnc1CN(Cc1ccccc1)Cc1ccccc1Cl` was tested, and the “Percent Effect” value was 7.141%.
`O=C(CSC1CCCC1)N1CCN(C(=O)C2CC2c2ccccc2)CC1` (configuration not stated) was tested, and the “Percent Effect” value was 57.68%.
With `O=C(CCn1ccc2ccc(Cl)cc21)NCc1ccc(C(=O)O)cc1` the “Percent Effect” value was 28.36%.
With `CC1(C)OC(=O)N(CCOc2ccc(F)cc2)C1=O` the “Percent Effect” value was 15.77%.
`CCCN(C(=O)c1ccncc1)c1nc2c(s1)CCc1c-2cnn1C` was tested, and the “Percent Effect” value was 54%.
For `Cc1ccc(NC2CCN(C(=O)CCc3ccco3)CC2)nn1`, the “Percent Effect” value was 9.645%.
In the case of `CN(C)C(=O)CNC(=O)c1ccn(-c2ccc3ccccn23)n1`, the “Percent Effect” value is reported as 8.811%.
With `O=c1oc(-c2ccc(F)cc2)nn1CN1CCSCC1` the “Percent Effect” value was -31.85%.
With `Cn1c(C(=O)N2CCC(CC(N)=O)CC2)c(Cl)c2ccccc21` the “Percent Effect” value was -5.817%.
For `CN(C)c1nc2n(c(=O)n1)CCN2C(=O)Nc1ccc(Cl)cc1`, the “Percent Effect” value was -48.51%.
For `O=C(NCCc1ccccc1)NCCN1CCC(c2cccs2)CC1`, the “Percent Effect” value was 45.08%.
In the case of `CN1CCOC(CNC(=O)C2(c3cccc(C(F)(F)F)c3)CCCC2)C1` (configuration not stated), the “Percent Effect” value is reported as 17.35%.
In the case of `CC(C)c1nnc(NC(=O)N(C)Cc2ccncc2)s1`, the “Percent Effect” value is reported as -15.27%.
In the case of `Cc1cc(-c2ccnn2C)nc(C2CCCN(S(C)(=O)=O)C2)n1` (configuration not stated), the “Percent Effect” value is reported as 51.61%.
`Cc1nc(NCCO)cc(C(C)Cn2nc(C)c(C)c2C)n1` (configuration not stated) was tested, and the “Percent Effect” value was -14.61%.
For `CC1CCN(c2ncc(-c3ccccc3F)c(-c3nccn3C)n2)CC1`, the “Percent Effect” value was -10.24%.
`O=C(NC1CCN(Cc2cccc3c2OCCO3)CC1)c1cccs1` was tested, and the “Percent Effect” value was -12.52%.
In the case of `O=C(N1CCOCC1)n1cnc2ccccc21`, the “Percent Effect” value is reported as 14.08%.
`COc1ccnc(N2CCc3ccc(OC(F)F)cc3C2)n1` was tested, and the “Percent Effect” value was 105.8%.
In the case of `CCn1cc2c(n1)CN(Cc1ccc(C)o1)CC2COCC1CC1.O=C(O)C(F)(F)F` (configuration not stated), the “Percent Effect” value is reported as 32.3%.
`CN(CCOc1ccccc1F)C1CCOC1=O` (configuration not stated) was tested, and the “Percent Effect” value was -18.35%.
In the case of `COc1cccc(N2CCC(CNCc3cccc(C#N)c3)C2)c1` (configuration not stated), the “Percent Effect” value is reported as 63.04%.
In the case of `O=C1CC(c2ccsc2)c2sc(C(=O)O)c(-c3ccccc3)c2N1` (configuration not stated), the “Percent Effect” value is reported as -23.75%.
`Cc1nc(N2CCCOC(Cn3cccn3)C2)c2sccc2n1` (configuration not stated) was tested, and the “Percent Effect” value was 26.84%.
In the case of `Cn1cc(C2=NOC(C(=O)NC3(c4cccc(F)c4)CCCC3)C2)cn1` (configuration not stated), the “Percent Effect” value is reported as -24.87%.
With `Cc1ccc(-c2ccc(Cl)nn2)cc1S(N)(=O)=O` the “Percent Effect” value was 6.758%.
For `Cc1cc2ccccc2n1CCC(=O)N1CCCCC1CCO` (configuration not stated), the “Percent Effect” value was 105.9%.
In the case of `COCCN1CCCC(c2nc(C)n3c(C)c(C)sc23)C1` (configuration not stated), the “Percent Effect” value is reported as 6.759%.
In the case of `O=C(NCC1CC1)Nc1cnc2cc(Cl)ccc2c1O`, the “Percent Effect” value is reported as -6.744%.
For `CC(C)CCc1n[nH]c(C(=O)O)c1Cl`, the “Percent Effect” value was -0.9753%.
In the case of `O=S(=O)(NCCNc1ccc(-n2cccc2)nn1)c1ccccc1`, the “Percent Effect” value is reported as 105.3%.
For `Cn1ncc(Cl)c1C(=O)N1CCc2nc3sccc3c(=O)n2CC1`, the “Percent Effect” value was -13.36%.
`O=C(NCc1ccco1)[C@@H]1CCO[C@@H]2CCN(c3ncccn3)C[C@@H]21.O=C(O)C(F)(F)F` was tested, and the “Percent Effect” value was -22.51%.
In the case of `O=C1C(Nc2nccn3cnnc23)CCN1c1cccc(Cl)c1` (configuration not stated), the “Percent Effect” value is reported as -12%.
For `O=C1CCCN1c1cccc(N2CCC(NCCc3cscn3)CC2)c1`, the “Percent Effect” value was 24.64%.
`CC(NC(=O)c1cc(-c2cccc(Cl)c2)no1)C(=O)N1CCCC1` (configuration not stated) was tested, and the “Percent Effect” value was 1.351%.
`CCCOc1ccc(Cl)cc1CNc1ncnc2oc(C)nc12` was tested, and the “Percent Effect” value was 65.32%.
In the case of `Cc1nc(C)c(C(C)NCc2c(C)nn(C)c2N(C)C)s1` (configuration not stated), the “Percent Effect” value is reported as 45.94%.
With `OC(CN(Cc1ccccc1)Cc1ccncc1)c1cccs1` (configuration not stated) the “Percent Effect” value was 4.252%.
With `NC(=O)NCC(=O)N1CCCC(OCc2cccnc2)C1` (configuration not stated) the “Percent Effect” value was -45.31%.
In the case of `Cc1ccnn1CCC(=O)N1CCCC[C@]2(C)NC(=O)CCC[C@H]12`, the “Percent Effect” value is reported as 0.426%.
`CCc1cn[nH]c1C1CCN(c2cc(C)c3ccc(OC)cc3n2)CC1` was tested, and the “Percent Effect” value was 2.528%.
For `N#Cc1ccc(C(=O)O)nc1/C=C/c1cccc(Cl)c1`, the “Percent Effect” value was -13.81%.
In the case of `CCCc1nc(N2CCSCC2)c2c(n1)c(C)nn2CC`, the “Percent Effect” value is reported as 16.49%.
For `O=C(NCCc1ccccc1)NCC(O)c1cccs1` (configuration not stated), the “Percent Effect” value was 16.84%.
In the case of `O=S(=O)(N1CCCCCC1)N1CCN(Cc2ccc(F)cc2Br)CC1`, the “Percent Effect” value is reported as 10.21%.
With `COc1ccc(NC(=O)Cn2nc(C)c(C(C)=O)c2C)cc1` the “Percent Effect” value was 109.6%.
For `Cn1ccc(-c2cc(C(=O)N3CCOCC3)c3ccccn23)n1`, the “Percent Effect” value was -21.75%.
In the case of `COc1cccc(CC(=O)N2CCCC2c2nc(C)c(F)c(O)n2)c1` (configuration not stated), the “Percent Effect” value is reported as -107.1%.
For `O=C(Cc1ccn[nH]1)N1CCc2cc(Br)sc2C1`, the “Percent Effect” value was 17.86%.
With `COc1ccc(NC(=O)NCC(C)N2CCc3ccccc32)cc1` (configuration not stated) the “Percent Effect” value was 13.58%.
In the case of `CCc1nc2ccccc2c(=O)n1CC1(O)CCN(C(=O)COC)CC1.Cl`, the “Percent Effect” value is reported as 10.94%.
In the case of `Cc1ccc(S(=O)(=O)NC2=NCN(CCc3cccs3)CN2)cc1`, the “Percent Effect” value is reported as -5.965%.
With `CNc1[nH]nc(N)c1C(=O)Nc1ccccc1` the “Percent Effect” value was -18.4%.
With `CCC(C)N(Cc1cnc(OC)nc1)Cc1ccsc1` (configuration not stated) the “Percent Effect” value was -2.85%.
For `CC(Cn1cccn1)NCc1nc(-c2ccc3c(c2)OCO3)no1` (configuration not stated), the “Percent Effect” value was 3.313%.
For `CN(CCCc1cnn(C)c1)Cc1cc2n(n1)CCCN(C)C2`, the “Percent Effect” value was 2.304%.
For `Cc1cc(C2CCC2)nc(N2CCC3(CCNC(=O)CC3)CC2)n1`, the “Percent Effect” value was 19.37%.
`CCc1noc(CN(Cc2ccc3c(c2)OCO3)C2CCCC2)n1` was tested, and the “Percent Effect” value was 1.573%.
`O=C(NCCc1c[nH]c2ccccc12)C1(n2cnnn2)CCCCC1` was tested, and the “Percent Effect” value was 25.7%.
In the case of `C[S+]([O-])c1nncn1CC(=O)c1ccc(Cl)c(Cl)c1` (configuration not stated), the “Percent Effect” value is reported as 51.67%.
`Cc1cc(NC(=O)C(C)N2CCN(c3ccccc3F)CC2)no1` (configuration not stated) was tested, and the “Percent Effect” value was 2.813%.
`CN1CCCN(C(=O)c2cnsn2)c2cc(Cl)ccc21` was tested, and the “Percent Effect” value was 23.17%.
In the case of `COCc1nc(C(=O)OCC2CCN(c3ccccc3)C2)cs1` (configuration not stated), the “Percent Effect” value is reported as 17.1%.
With `Cc1nc(CNCc2cccc(OC34CCCN(CC3)C4)c2)n[nH]1` (configuration not stated) the “Percent Effect” value was 22.09%.
With `CC(CNC(=O)Nc1ccc(C#N)cc1)N1CCc2ccccc21` (configuration not stated) the “Percent Effect” value was 62.86%.
With `CCn1cc2c(n1)C(COC)CN(Cc1ccccn1)C2` (configuration not stated) the “Percent Effect” value was 96.31%.
For `CC1(Cc2ccc(F)cc2)Cc2cc(C(=O)NCCO)ccc2O1` (configuration not stated), the “Percent Effect” value was 0.603%.
With `COc1cccc(OC)c1CNC(Cc1ccsc1)c1ccc(C)cn1` (configuration not stated) the “Percent Effect” value was 62.45%.
In the case of `CN1C(=O)CCc2cc(NS(=O)(=O)Cc3cccc(F)c3)ccc21`, the “Percent Effect” value is reported as 1.464%.
With `O=C1CC(c2ccccc2)C2(CCN(Cc3ccccn3)CC2)N1` (configuration not stated) the “Percent Effect” value was 1.787%.
For `COCCC(C)NC(=O)c1cc(Br)c2c(c1)OCCO2` (configuration not stated), the “Percent Effect” value was 13.03%.
`Cn1cccc1C(O)CNC(=O)c1ccc(F)c(F)c1` (configuration not stated) was tested, and the “Percent Effect” value was 19.39%.
For `Cc1cc(N2CCC(CO)(CC3CCCCO3)CC2)c2ccccc2n1` (configuration not stated), the “Percent Effect” value was 0.8134%.
`CN1CC2(CCCN(Cc3cccc(CCN)c3)C2)OC1=O` (configuration not stated) was tested, and the “Percent Effect” value was 4.729%.
With `CC(C(=O)NCC(C)(C)c1ccc2c(c1)OCCO2)n1cncn1` (configuration not stated) the “Percent Effect” value was -4.418%.
In the case of `Cl.Cn1cncc1CN1CCc2nc3sccc3c(=O)n2CC1`, the “Percent Effect” value is reported as 43.45%.
With `C=C(C)CNc1nc(CS(=O)(=O)c2ccccc2)cs1` the “Percent Effect” value was 8.279%.
In the case of `Cc1c(CN2C[C@@H](O)[C@H](Oc3cccc(F)c3)C2)cnn1C`, the “Percent Effect” value is reported as -27.75%.
In the case of `COCC(=O)N1CCc2ncc(Cn3cncn3)n2CC1`, the “Percent Effect” value is reported as 12.01%.
`O=C1CC(N2CCN(c3ccccc3O)CC2)C(=O)N1Cc1cccs1` (configuration not stated) was tested, and the “Percent Effect” value was 63.35%.
In the case of `CC(=O)N1CCN(c2cnccn2)CC(CO)C1` (configuration not stated), the “Percent Effect” value is reported as 10.91%.
For `CN(C)S(=O)(=O)N1CCCCCC1c1cc(-c2ccc(F)cc2)no1` (configuration not stated), the “Percent Effect” value was 73.32%.
For `CC(C)Nc1ncccc1C(=O)NCc1ncc[nH]1`, the “Percent Effect” value was 21.23%.
In the case of `Cc1cccc(NC(=O)NC2CCC3(C2)OCCO3)c1Cl` (configuration not stated), the “Percent Effect” value is reported as 24.64%.
`N#Cc1cccc(S(=O)(=O)N2CCCCC2C(N)=O)c1` (configuration not stated) was tested, and the “Percent Effect” value was 15.32%.
In the case of `Cc1cnn(Cc2ccc(NC(=O)N[C@@H]3C=C[C@H](CO)C3)cc2)c1`, the “Percent Effect” value is reported as 20.48%.
With `CCCNC(=O)NC(C)c1ccccn1` (configuration not stated) the “Percent Effect” value was 55.13%.
For `CCCN1CCC(c2cc(CCOc3ccc(C(F)(F)F)cc3)[nH]n2)C1` (configuration not stated), the “Percent Effect” value was 74.52%.
`COCCNC(=O)c1ccoc1CN1c2ccccc2CC1C` (configuration not stated) was tested, and the “Percent Effect” value was 34.19%.
